# YjeE inh – qHTS Assay for Inhibitors of YjeE; Potency, µM; AID 605, 2007; 0.05% of 71,000 active; purified YjeE enzyme, qHTS inhibition assay; tRNA threonylcarbamoyladenosine biosynthesis protein TsaE (Escherichia coli (strain …
#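 Purified YjeE (10 uM) with BODIPY Texas Red-labeled ADP probe (2 uM); compounds pin-transferred, 15 min at room temperature. Binding inhibition read as decreased fluorescence polarization; ADP titration as control.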
# p53ts 39C kill – qHTS Screen for Compounds that Selectively Target Cancer Cells with p53 Mutations: Cytotoxicity of p53ts Cells at the Nonpermissive Temperature | H1299-p53A138V viability at 39C, ATP luminescence, 24 h | Potency, µM (series often up to 46.1 µM), for the others: top-dose activity change, negative = cell killing, actives largely listed as cytotoxic | 1.5% of 130,000 active; also: potency is read from the fitted curve at half-maximal effect; % is scaled to controls: 0 for no effect and ±100 for the full control effect; nearly all actives have a fitted effect of over 55% in size
# Tau filament bind – qHTS Assay for Tau Filament Binding. 2% of 71,000 active. recombinant tau filaments, thioflavin S fluorescence, 15 h; filaments grown with octadecylsulfate alongside compound. Potency, µM (series often up to 57.1 µM), for the others: at the highest dose activity change, negative = inhibition;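 also: potency is read from the fitted curve at half-maximal effect; % is scaled to controls: 0 for no effect and ±100 for the full control effect; actives lower thioflavin S fluorescence by blocking filaments or displacing dye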
# Target sequence (P10636 whole entry, looked up): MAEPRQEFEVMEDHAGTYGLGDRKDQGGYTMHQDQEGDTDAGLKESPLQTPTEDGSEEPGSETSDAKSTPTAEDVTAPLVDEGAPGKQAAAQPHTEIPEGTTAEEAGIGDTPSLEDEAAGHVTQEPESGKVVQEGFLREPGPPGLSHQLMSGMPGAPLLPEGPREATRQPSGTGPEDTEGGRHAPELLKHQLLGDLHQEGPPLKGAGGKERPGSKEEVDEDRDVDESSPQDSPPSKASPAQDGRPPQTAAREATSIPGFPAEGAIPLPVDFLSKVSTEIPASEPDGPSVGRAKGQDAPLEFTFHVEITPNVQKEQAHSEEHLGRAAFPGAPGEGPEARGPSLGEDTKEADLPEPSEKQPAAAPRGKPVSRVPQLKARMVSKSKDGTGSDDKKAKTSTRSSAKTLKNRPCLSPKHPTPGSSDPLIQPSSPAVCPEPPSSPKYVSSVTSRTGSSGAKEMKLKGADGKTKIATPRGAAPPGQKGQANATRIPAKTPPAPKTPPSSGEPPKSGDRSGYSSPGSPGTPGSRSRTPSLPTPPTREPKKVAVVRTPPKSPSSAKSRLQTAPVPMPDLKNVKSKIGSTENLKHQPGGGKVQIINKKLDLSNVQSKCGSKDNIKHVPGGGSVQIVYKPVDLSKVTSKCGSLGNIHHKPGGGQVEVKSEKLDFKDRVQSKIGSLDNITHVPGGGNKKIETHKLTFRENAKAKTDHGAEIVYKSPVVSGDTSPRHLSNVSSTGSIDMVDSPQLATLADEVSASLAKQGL
#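 Recombinant tau protein (human, 1 uM final) plus 30 uM ODS in HEPES pH 7.4 with NaCl, DTT and thioflavine S. Compound present from the start; fluorescence at 510 nm after 15 h, 37 C.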
# Pol III holo inh – qHTS Assay for Inhibitors of DNA Polymerase III Holoenzyme System; reconstituted DNA polymerase III holoenzyme replication, biochemical; Potency, µM (series often up to 57.1 µM), inactives show at the top dose activity change, negative = inhibition; 0.25% of 71,000 active; also: potency is read from the fitted curve at half-maximal effect; % is scaled to controls: 0 for no effect and ±100 for the full control effect
#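 Reconstituted *E. coli* holoenzyme (0.35 nM Pol III, 1 nM beta, 154 nM SSB, 2 nM primase) was preincubated with compound for 15 min at RT. Synthesis on 1.4 nM ssM13Gori ran 35 min, then was stopped with PicoGreen/EDTA and read as dsDNA fluorescence.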
# ERK AVP inh – qHTS Assay for Inhibitors of the ERK Signaling Pathway using a Homogeneous Screening Assay. AID 995, 2007. Potency, µM (highest dose often 57.5 µM), without a hit: top-dose activity, negative = inhibition, usual class: inhibitors. HEK293-V1b, vasopressin-stimulated pERK AlphaScreen. 0.99% of 72,000 active; also: potency is read from the fitted curve at half-maximal effect; % is scaled to controls: 0 for no effect and ±100 for the full control effect; nearly all actives have a fitted effect of over 55% in size
#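 V1b-HEK293 cells; cpd 30 min 37C; 25 nM vasopressin 5 min; lyse 10 min; AlphaScreen beads 5 hr RT. Normalized to DMSO basal and 25 nM vasopressin; AC50 by Hill fit.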
# p53ts 32C tox – qHTS Screen for Compounds that Selectively Target Cancer Cells with p53 Mutations: Cytotoxicity of p53ts Cells at the Permissive Temperature; H1299-p53A138V at 32C, ATP luminescence viability, 24 h; Potency, µM (highest dose often 46.1 µM), for inactives: at the highest dose activity change, negative = cytotoxicity, hits mostly cytotoxic; 0.93% of 130,000 active; AID 924, 2007;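 also: potency is read from the fitted curve at half-maximal effect; 0% = DMSO and -100% = full killing by reference compound; nearly all actives have a fitted effect of over 55% in size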
#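 ATP-content luminescence (ATPlite) read-out after 24 h compound exposure at 32C in H1299-p53A138V cells (600/well). Tested up to 46 uM. Normalized to DMSO (0%) and 100 uM tamoxifen (100% killing); Hill-fit AC50.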
# * marks the source's active call; other numbers are inactive results; i = inactive; ? = inconclusive; . = no result shown; [ ] = dose if it differs, or a comment. In the library only some 3.2% were active in any assay of this set; here they are far more common. Calls follow the shape of the dose curve; as a rule, active = well fitted curve in the direction sought with a large enough effect; inconclusive = small, poorly fitted or top-dose-only effect, or another doubt; inactive = no such curve, though single readings can be large; an effect the other way counts as inactive or inconclusive.
SMILES,YjeE inh,p53ts 39C kill,Tau filament bind,Pol III holo inh,ERK AVP inh,p53ts 32C tox
O=C(CSc1nnc(-c2ccc(Cl)cc2)o1)N1CCN(c2ccccc2)CC1,i,-8.0%,12.6µM*,-4.0%,17.3%,-6.0%
Nc1cnn([C@@H]2O[C@H](CO)[C@@H](O)[C@H]2O)c(=O)n1,i,-23.0%,-5.1%,-7.5%,8.6%,-15.0%[1.84 µM]
Cc1ccc(-n2c(SCn3nnc4ccccc4c3=O)nnc2-c2cccnc2)c(C)c1,i,-4.9%,15.8µM*,-2.2%,20.2%,-2.5%
Nc1nnc(C(=O)c2ccccc2N)s1,i,?,-85.2%,?,20.4%,15.8µM*
CN(C)c1ccc(NC(=O)Nc2cccc(Cl)c2)cc1,i,?,5.01µM*,0.7%,-16.3%,-23.1%
O=C1c2ccccc2CC[C@H]1CNCCc1ccc(O)cc1,i,?,?,-1.3%,9.0%,?
CCN(CC)CCOC(=O)c1ccc(NC(=O)c2nn(-c3ccc(C)cc3)c(=O)c3c2c2ccccc2n3C)cc1,.,3.98µM*,.,.,.,3.98µM*
O=C(CN1CCCC1)N1c2ccccc2Sc2ccccc21,i,6.9%,20µM*,-1.1%,-7.9%,1.0%
CCC(CC)C(=O)Nc1cccc(-c2nc3cccnc3s2)c1C,.,-15.4%,.,.,.,-21.8%
O=S(=O)(c1ccccc1Cl)N1CCC(O)(c2ccc3c(c2)OCO3)CC1,i,4.5%,-2.7%,1.1%,31.6µM*,-10.5%
COc1ccccc1C(=O)Nc1ccc2c(c1)nc1n2CCSC1,i,3.16µM*,-18.8%,-13.8%,-6.0%,3.98µM*
COc1ccc(-n2cc(-c3ccccc3)c3c(NC4CCCC4)ncnc32)cc1,.,-19.2%,.,.,.,6.4%
O=C(COc1ccc(Cl)cc1Cl)NC(=O)N1CCCCC1,i,?,8.7%,3.1%,16.3%,12.6µM*
CCOC(=O)C1CCN(C(=O)Nc2ccc3nc(-c4ccco4)c(-c4ccco4)nc3c2)CC1,i,-13.1%,0.794µM*,12.6µM*,25.1µM*,-11.0%
Cc1cc(OC(C)C(=O)Nc2c(C(=O)c3ccc(F)cc3)oc3ccccc23)ccc1Cl (stereo not given),.,-0.8%,.,.,.,-5.2%
O=C(CC(=O)Nc1ccccn1)Nc1ccccn1,i,4.5%,-0.6%,-0.6%,-18.2%,-6.9%
Cc1ccc2[nH]cc(C(c3ccccc3)c3ccc(C)s3)c2c1 (stereo not given),.,12.6µM*,.,.,.,?
CN(C)CC/C=C1\c2ccccc2COc2ccccc21,i,-20.7%,-10.5%,-3.1%,11.7%,-4.3%
CC(C)(C)/C(O)=C(/C#N)c1nc2ccccc2[nH]1,i,-16.2%,-4.8%,-5.0%,20µM*,-8.2%
Cc1ccc(-c2nc3cc(C)ccc3o2)cc1,i,?,6.7%,0.5%,-28.7%,10µM*
Cc1ccccc1CSc1nc2c(sc3ccccc32)c(=O)n1CCCC(=O)NCCCOC(C)C,.,-19.3%,.,.,.,-5.5%
C=CCn1c(-c2cccs2)nc2nc3ccccc3nc21,i,?,20µM*,-12.9%,-23.4%,?
CCc1ccc(NC(=O)c2cc3ccccn3n2)cc1,.,3.16µM*,.,.,.,6.31µM*
COc1cc(OC)c(C(=O)NCc2nc(-c3ccccc3)no2)cc1OC,.,0.9%,.,.,.,-1.9%
COc1nc(-c2ccc(C)cc2)ccc1-c1noc(-c2ccco2)n1,i,-7.4%,-3.5%,-2.8%,1.6%,-15.3%
SMILES,YjeE inh,p53ts 39C kill,Tau filament bind,Pol III holo inh,ERK AVP inh,p53ts 32C tox
COC(=O)CCN(c1ccccc1)C(CNS(=O)(=O)c1ccccc1)c1ccccc1 (stereo not given),.,-25.7%,.,.,.,25.5%
CCN(CC)CCOCCOC(=O)C1(c2ccccc2)CCCC1,i,-6.7%,?,-3.1%,6.3%,-11.8%
CCOCCCn1c(=N)c(C(=O)NCc2ccc3c(c2)OCO3)cc2c(=O)n3ccccc3nc21,i,-6.8%,5.01µM*,-2.9%,?,-0.3%
C[C@H]1[C@H](C)CC[C@@]2(C(=O)O)CC[C@]3(C)C(=CC[C@H]4[C@@]5(C)C[C@@H](O)[C@H](O)[C@@](C)(CO)[C@@H]5CC[C@@]43C)[C@@H]12,i,.,29.3%,-5.9%,.,.
Cc1nc(N2CCN(Cc3nc4ccccc4[nH]3)CC2)c2oc3ccccc3c2n1,i,11.9%,29.5%,7.6%,?,9.1%
COC(=O)c1[nH]c2ccc(C)cc2c1NC(=O)CN1CCN(c2ccc(F)cc2)CC1,i,-4.4%,-7.0%,-0.7%,-18.3%,?
Cc1ccc(-c2nc3s/c(=C\c4ccco4)c(=O)n3n2)cc1,i,-1.5%,-26.6%,-2.6%,19.2%,-6.0%
CCn1nnc(NC(=O)c2ccc(C(C)(C)C)cc2)n1,i,5.01µM*,-7.0%,-4.1%,31.3%,2.51µM*
CCc1ccc(OCC(=O)Nc2ccc(Cl)c(-c3nc4cc(C)cc(C)c4o3)c2)cc1,.,-15.9%,.,.,.,2.7%
CCN(CC)c1cc(C)c2cc(NC(=O)/C=C/c3ccccc3Cl)ccc2n1,.,?,.,.,.,-3.0%
Cc1c2oc3c(C)ccc(C(=O)N[C@@H]4C(=O)N[C@@H](C(C)C)C(=O)N5CCC[C@@H]5C(=O)N(C)CC(=O)N(C)[C@@H](C(C)C)C(=O)O[C@H]4C)c3nc-2c(C(=O)N[C@@H]2C(=O)N[C@@H](C(C)C)C(=O)N3CCC[C@@H]3C(=O)N(C)CC(=O)N(C)[C@@H](C(C)C)C(=O)O[C@H]2C)c(N)c1=O,i,?,?,0.126µM*,0.0%,-15.4%
COc1ccc(-c2nnc(SCC(=O)Nc3cccc(C(F)(F)F)c3)nc2-c2ccc(OC)cc2)cc1,.,-4.4%,.,.,.,25.3%
CCn1c(=O)c2sccc2n2c(CCCC(=O)Nc3ccc(C)cc3)nnc12,.,8.2%,.,.,.,-2.2%
CCCc1nn2c(C)c(-c3ccccc3)nc2s1,.,10µM*,.,.,.,6.31µM*
Cn1c(=O)c(-c2cc(F)cc(F)c2)nc2cnc(N3CCNCC3)nc21,i,-23.6%,5.01µM*,-3.3%,-7.3%,-15.1%
CCOc1ccc(NC(=O)c2ccc3nc(C(C)C)oc3c2)cc1,.,?,.,.,.,-12.8%
COc1ccccc1N1CCN(C(=O)CCc2ccc(S(=O)(=O)NCC(C)C)cc2)CC1,i,-6.8%,14.6%,-0.8%,25.1µM*,2.6%
COc1cccc(-c2cn3nc4c(nc3n2)CCCC4)c1,i,5.01µM*,113.5%,-0.3%,-5.4%,5.01µM*
O=c1c2ccccc2nnn1CSc1nnc(-c2cccnc2)n1-c1ccccc1F,i,-8.8%,21.7%,-0.6%,3.4%,-5.9%
Cc1cc(Cl)ccc1OCC(=O)N1CCCCC1,i,1.2%,-2.0%,-4.0%,-2.5%,-11.1%
Cc1cccc2c1-c1sc(C(=O)Nc3ccccc3C(N)=O)cc1CO2,.,12.6µM*,.,.,.,?
O=C(CCc1nnc2n(Cc3ccccc3Cl)c(=O)c3ccccc3n12)Nc1ccccc1,.,-17.6%,.,.,.,-1.5%
CC(C)Cc1nn2cc(-c3cccc(Br)c3)nc2s1,.,10µM*,.,.,.,12.6µM*
